# Test results reported in PubChem BioAssay AID1851 (National Center for Advancing Translational Sciences (NCATS), 2009).
# In all, about 16,000 compounds went through this assay and about 4,000 (25%) were called active. Another 26% or so got no clear call; they are omitted. These entries were drawn from the full list. A number with no mark means an inactive call. Calls follow the shape of the dose curve; as a rule, active = well fitted curve in the direction sought with a large enough effect; inconclusive = small, poorly fitted or top-dose-only effect, or effect the other way; inactive = no such curve, though single readings can be large or run the other way.
# Biological target: Cytochrome P450 2C9 (Homo sapiens) (UniProt P11712)
# Assay: Cytochrome panel assay with activity outcomes
# Conditions: recombinant CYP, pro-luciferin dealkylation, luminescence, p450-cyp2c9; series mostly up to 57.1 µM; activity, negative = inhibition: at the top concentration
# % is scaled to controls: 0 for no effect and ±100 for the full control effect.
# Chain of Cytochrome P450 2C9 (Homo sapiens) (P11712 whole entry, looked up): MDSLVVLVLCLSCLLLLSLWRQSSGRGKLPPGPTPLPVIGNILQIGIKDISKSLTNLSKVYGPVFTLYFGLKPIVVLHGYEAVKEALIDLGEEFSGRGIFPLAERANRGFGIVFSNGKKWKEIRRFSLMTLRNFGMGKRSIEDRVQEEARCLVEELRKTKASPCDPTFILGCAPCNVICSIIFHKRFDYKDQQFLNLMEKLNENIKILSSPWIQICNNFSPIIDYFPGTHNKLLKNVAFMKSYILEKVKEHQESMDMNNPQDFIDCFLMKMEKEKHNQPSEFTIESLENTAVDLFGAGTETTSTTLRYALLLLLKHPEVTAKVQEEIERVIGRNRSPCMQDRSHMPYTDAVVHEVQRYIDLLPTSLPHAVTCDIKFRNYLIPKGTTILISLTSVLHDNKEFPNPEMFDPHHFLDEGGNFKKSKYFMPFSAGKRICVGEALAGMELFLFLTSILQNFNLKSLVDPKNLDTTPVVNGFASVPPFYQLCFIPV
SMILES,"activity, negative = inhibition",AC50
CC(C)(C)NC(=S)Nc1ccc(Nc2ccccc2)cc1,,7.08 µM (active)
O=C(CSc1ccc(Cl)cc1)Nc1cccc(-c2nc3ncccc3o2)c1,,3.16 µM (active)
COc1ccc(C(=O)N2CCC3(CC2)CCN(c2ncccn2)CC3)cc1,-29.8%,
CCOC(=O)C1=C(c2ccccc2)N=c2s/c(=C\c3cccc(O)c3)c(=O)n2C1c1cccs1 (stereo not drawn),-16.1%,
CC(N)=O,4.3%,
O=C(c1csnn1)N1CCC2(CCCN(c3ccccc3)C2)CC1,,7.94 µM (active)
CC[C@]1(O)C[C@@H]2CN(CCc3c([nH]c4ccccc34)[C@](C(=O)OC)(c3cc4c(cc3OC)N(C=O)[C@H]3[C@@](O)(C(=O)OC)[C@H](C(=O)OC)[C@@]5(CC)C=CCN6CC[C@]43[C@H]65)C2)C1,-28.6%,
Nc1c(S(=O)(=O)c2ccccc2)c2nc3ccccc3nc2n1Cc1ccco1,,3.55 µM (active)
CCCCc1c2ccccc2nc2[nH]c3ccccc3c12,,inactive
O=C(c1c(O)c2ccc(Cl)cc2[nH]c1=O)C1CC1,-5.08%,
O=C(CN(Cc1ccccc1Cl)C(=O)c1ccc(CN2CCOCC2)o1)NCC1CCCO1 (stereo not drawn),-3.33%,
O=C(c1cccc(F)c1)N1CCC[C@@]2(CCN(c3ccncc3)C2)C1,-15.9%,
Cc1nn(-c2nc3ccccc3[nH]2)c(N)c1-c1ccc(Cl)cc1,,3.98 µM (active)
CC(=O)OC[C@@H]1O[C@@H](O/N=C2/C[C@@H](O)[C@@H](O)[C@@H]3[C@@H]4C(=O)N(C5CCCCC5)C(=O)[C@H]4CC[C@H]23)[C@H](OC(C)=O)[C@H](OC(C)=O)[C@@H]1OC(C)=O,9.42% [at 11.4 µM],
Cc1ccc(/C=C2\Sc3ccccc3C2=O)s1,,3.55 µM (active)
O=C(CSC1CC(=O)N(CC(c2ccccc2)c2ccccc2)C1=O)Nc1ccc(Cl)cc1 (stereo not drawn),,3.98 µM (active)
O=C(c1cc(Cl)c(=O)n(Cc2ccc(Cl)cc2)c1)N1CCOCC1,-22.2%,
Cc1cccc(NC(=S)NC(=O)c2cccs2)n1,,10 µM (active)
COc1ccc(CNc2ncncc2-c2cccc(NS(C)(=O)=O)c2)c(OC)c1,-18.5% [at 2.29 µM],
Cc1cc(C)nc(Nc2n[nH]c(COc3ccc4ccccc4c3)n2)n1,-13.6%,
CCN(CC)C(=O)CSc1nnc(C2CCCCC2)o1,7.48%,
COc1ccc(-c2nc(CSCC(=O)NCC3CCCO3)c(C)o2)cc1OC (stereo not drawn),-29.9%,
Cc1noc(C)c1-c1nccc(Nc2ccc(F)cc2)n1,25.8% [at 2.29 µM],
C=CCNC(=O)c1onc(CSc2ccc(F)cc2)c1C(=O)O,,8.91 µM (active)

SMILES,"activity, negative = inhibition",AC50
FC(F)(F)c1ccc(N2CCOCC2)c(Nc2nc3ccccc3n3cnnc23)c1,,15.8 µM (active)
COc1ccc(CCn2c(=N)c(C(=O)NCc3ccco3)cc3c(=O)n4ccccc4nc32)cc1,,20 µM (active)
OCCNCCCOc1cccc(Cl)c1Cl,-17.8%,
CCNC(=O)CSc1nnc(C2CC2)n1-c1ccccc1,-23.2%,
COc1ccc(Oc2c(C=O)c3ccccc3n2C)cc1,-13%,
O=C(c1cnccn1)N1CCC[C@@]2(CCN(c3ncccn3)C2)C1,14.7%,
c1ccc(NCCSc2nc3ccccc3s2)cc1,-12.4% [at 11.4 µM],
COc1cccc(-c2cc3nc(-c4ccccc4)cc(N4CCC5(CC4)OCCO5)n3n2)c1,,2.82 µM (active)
O=C(Nc1cccn(Cc2c(Cl)cccc2Cl)c1=O)c1ccc(Cl)cc1Cl,,3.55 µM (active)
Cc1ccc(NC(=O)/C(=C\c2ccc([N+](=O)[O-])cc2)NC(=O)c2ccccc2)cc1,,11.2 µM (active)
CN(C)CN1CSC(=S)N(CN(C)C)C1,,3.16 µM (active)
O=C(Nc1cccc(F)c1)N1CCCC2(CCNCC2)C1,-19.3%,
CN1CCC(=NNC(=O)CSCc2ccccc2)CC1,-24.9%,
NC[C@](O)(CS(=O)(=O)O)c1ccc(Cl)cc1,11.2%,
CS(=O)(=O)N1CCC2(CCCN(c3ncccn3)C2)CC1,-13.1%,
CCCSc1nc(SCC(=O)NCc2ccccc2)c2c3c(sc2n1)COC(C)(CC)C3 (stereo not drawn),,3.98 µM (active)
CN(C)C(=O)c1ccc(-c2nccc(Nc3ccc(F)cc3)n2)cc1,-2.83% [at 2.29 µM],
CCOC(=O)CCN1C(=O)[C@H]2[C@H]3[C@H](O)[C@H](O)C/C(=N/OC/C=C(\C)CCC=C(C)C)[C@H]3CC[C@@H]2C1=O,3.33% [at 11.4 µM],
CCOC(=O)c1sc(=N)n(-c2ccc(OC)cc2)c1C,,3.16 µM (active)
CCOCC(=O)Nc1cc(C(=O)Nc2cccc(C)c2C)ccc1Cl,9.34%,
N#Cc1ccccc1-c1cncnc1NCc1cccnc1,12.7% [at 2.29 µM],
CN(C)c1ccc(-c2cncnc2N(C)Cc2ccco2)cc1,-17.3% [at 2.29 µM],
COCCNc1nc(-c2ccc(N(C)C)cc2)nc2ccccc12,8.62% [at 2.29 µM],
c1cncc(-c2cncnc2-n2ccnc2)c1,8.83% [at 2.29 µM],

SMILES,"activity, negative = inhibition",AC50
O=C1C=C[C@@H](O)[C@H]2[C@@H]3C(=O)N(c4cccc(Oc5ccccc5)c4)C(=O)[C@@H]3CC[C@H]12,-24.8% [at 11.4 µM],
C[C@H](C(=O)O)c1cccc(Oc2ccccc2)c1,-0.647% [at 25.6 µM],
Cc1cc2[nH]c(=O)c3ccccc3n2n1,-17.6%,
CCOc1cc(C)c(S(=O)(=O)Nc2ccc3cn[nH]c3c2)cc1C,,2.82 µM (active)
CC(Oc1ccccc1)C(=O)Nc1nc2c(s1)C(=O)CC(C)(C)C2 (stereo not drawn),,6.31 µM (active)
Cc1nn(C)c(C(=O)NNC(=S)Nc2ccc(Cl)cc2)c1[N+](=O)[O-],,6.31 µM (active)
COc1cc(OC)nc(NC(C)=O)n1,-11%,
CC(=O)N1CCC2(CCCN(Cc3nccs3)C2)CC1,-25.5%,
CCOC(=O)C1=C(C)NC(C)=C(C(=O)OC)[C@H]1c1cccc([N+](=O)[O-])c1,,0.158 µM (active)
Cc1ccccc1CN1C2=NCCN2C(=O)C2=C1CCN(Cc1ccccc1)C2,-1.36% [at 11.4 µM],
CCOC(=O)CSc1cc(=O)n(C)c2cc(Cl)ccc12,,14.1 µM (active)
CC1(C)CC(=O)C2=C(C1)Oc1nc3ccccc3cc1C2C(C#N)C#N (stereo not drawn),,3.55 µM (active)
CCOC(=O)c1cc(C(=O)OCC)cc(-n2cc(O)c(C(=O)OCC)n2)c1,-29.4%,
COc1ccc(NC(=O)N2CCCC3(CCN(S(=O)(=O)c4ccccc4)CC3)C2)cc1,,20 µM (active)
Cn1c(CCN2CCCCC2)nc2cc([N+](=O)[O-])ccc21,-0.958%,
Cc1cccc(C)c1-n1c(SCC(=O)NCc2ccco2)nc2ccccc2c1=O,,14.1 µM (active)
O=C1N=C(N2CCOCC2)S/C1=C/c1cccs1,11.2%,
CCOC(=O)C1CCCN(c2ncnc3c2cnn3-c2ccc(Cl)cc2)C1 (stereo not drawn),,7.08 µM (active)
COc1ccccc1OCc1ccc(C(=O)N(C)C)o1,-18%,
Cn1c([N+](=O)[O-])cnc1CN1CCN(CCO)CC1,8.6% [at 11.4 µM],
CCOc1ccc(Cl)cc1CNCCNCC(C)O (stereo not drawn),6.63%,
Cc1ccc(/C=N\NC(=O)c2cc(OCC(F)(F)F)ccc2OCC(F)(F)F)cc1,-1.33%,
CCc1cc2cc(C)c(C)cc2nc1SCC(=O)NNC(=O)c1ccco1,2.57%,
Cc1ccccc1C(=O)NNC(=O)c1ccoc1C,25%,

SMILES,"activity, negative = inhibition",AC50
O=C1[C@@H]2[C@H]3[C@H](O)[C@H](O)C/C(=N/OCc4ccccc4)[C@H]3CC[C@H]2C(=O)N1c1ccc(F)cc1F,12.6% [at 11.4 µM],
COC(=O)c1[nH]c2cc(OC)ccc2c1NC(=O)c1ccc2c(c1)OCO2,,3.55 µM (active)
O=C(Nc1c(C(=O)N2CCOCC2)cnn1-c1ccccc1)c1ccco1,4.62%,
CN1CCN(c2ncc3nc(-c4cc(F)cc(F)c4)c(=O)n(CCc4ccccc4)c3n2)CC1,-4.14%,
CC(C)NC(=O)N1CC2(CCN(C(=O)c3cc(C(F)(F)F)cc(C(F)(F)F)c3)CC2)C1,-19.4%,
COc1ccccc1-n1c(SCC(=O)Nc2ccccc2F)nc2[nH]ncc2c1=O,,15.8 µM (active)
CC[C@@]1([N+](=O)[O-])C[C@H]2C=C[C@@H]1C2,-0.495% [at 11.4 µM],
Cc1cccc(OCC(=O)NNC(=O)CSc2ncc(C#N)c(N)n2)c1,-30.1%,
Cc1cccc(Oc2ncc(-c3ccc(Cl)cc3)cn2)c1C,-23%,
CC(C)(C)c1cc2cccnc2n1Cc1cccc(F)c1,-28%,
COc1ccc(NC(=O)CSc2nc3ccccc3c(=O)n2CCC(=O)N2CCCCC2)cc1,,3.98 µM (active)
Cc1ccc(N(C(=O)C(F)(F)F)C(C(=O)NC2CCCCC2)c2cccs2)cc1C (stereo not drawn),-17.9%,
COc1cccc(Cn2c(=O)c(CCc3ccccc3)nc3cnc(N(C)C)nc32)c1,,10 µM (active)
O=C(N/N=C\c1ccc(-c2ccccc2[N+](=O)[O-])o1)C1COc2cc3ccccc3cc2O1 (stereo not drawn),,1 µM (active)
O=C(CSc1nnnn1-c1ccccc1)NCc1cccs1,21.8%,
CC1=C(C(=O)OCc2ccccc2)C(c2ccc([N+](=O)[O-])cc2)NC(=O)N1CCCCCC(=O)O (stereo not drawn),,15.8 µM (active)
COc1cccc(N(CC(=O)Nc2cccc(C(C)=O)c2)S(C)(=O)=O)c1,,25.1 µM (active)
N#Cc1ccc(CN2CCC3(CC2)CCN(C(=O)c2cc(C(F)(F)F)cc(C(F)(F)F)c2)CC3)cc1,-20.2%,
Cc1ccccc1NC(=O)C1CC(=O)N(c2ccc3c4c(cccc24)CC3)C1 (stereo not drawn),12.2%,
Cc1cccc(C)c1OC1(c2ccccc2)OC(=O)c2ccccc21 (stereo not drawn),,2.51 µM (active)
COc1ccc2[nH]cc(CCNc3cc(-c4ccc(C(=O)N(C)C)cc4)ncn3)c2c1,8.96% [at 2.29 µM],
